# Screens (PubChem)
# Most compounds without a hit are left out; they make up all but 2.4% or so of the library.
# POLH inh: DNA polymerase eta (human) inhibition; Q9Y253; 390,000 tested, 1.2% active; recombinant Pol eta, fluorescent DNA replication assay; Potency, µM (top dose mostly 114 µM), inactives show top-dose activity change, negative = inhibition, most hits filed as inhibitors; also: % is scaled to controls: 0 for no effect and ±100 for the full control effect
#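 Fluorescent replication assay: 50 nM final substrate added after a 15 min room-temperature compound preincubation with 10 nM enzyme. Signal taken at 0 min and again at 10 min.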
# Pol iota inh: blocks human DNA polymerase iota activity; Q9UNA4; Potency, µM (titrated, usually from 115 µM), without a hit: at the highest dose activity, negative = inhibition, actives largely listed as inhibitors; Pol iota fluorescent replication assay, 10 min; 390,000 tested, 1% active
#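 Pol iota at 10 nM preincubated 15 min with compounds at room temperature; reaction started with fluorescent substrate, 50 nM final. Fluorescence read kinetically at 0 and 10 min; buffer-only wells as negative control.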
# WRN helicase inh: WRN helicase (human) inhibition | Q14191 | WRN helicase unwinding, fluorescent forked duplex, kinetic | Potency, µM (top dose mostly 114 µM), for inactives: top-dose activity change, negative = inhibition, hits mostly inhibitors | 360,000 tested, 0.46% active; also: % is scaled to controls: 0 for no effect and ±100 for the full control effect; nearly all actives have a fitted effect of over 55% in size
#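 Kinetic fluorescence helicase assay: unwinding of a quenched forked DNA duplex (100 nM final) with 2 mM ATP final raises red fluorescence (525/598 nm). Compounds sat 15 min at room temperature with 20 nM WRN beforehand.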
# POLK inh: DNA polymerase kappa (human) inhibition | Potency, µM (titrated, usually from 107 µM), without a hit: at the highest dose activity, negative = inhibition, actives largely listed as inhibitors | purified Pol kappa, fluorescent DNA synthesis assay, 10 min | AID 588579 | 400,000 tested, 0.53% active | Q9UBT6; also: % is scaled to controls: 0 for no effect and ±100 for the full control effect
# Target sequence (Q9UBT6 whole entry, looked up): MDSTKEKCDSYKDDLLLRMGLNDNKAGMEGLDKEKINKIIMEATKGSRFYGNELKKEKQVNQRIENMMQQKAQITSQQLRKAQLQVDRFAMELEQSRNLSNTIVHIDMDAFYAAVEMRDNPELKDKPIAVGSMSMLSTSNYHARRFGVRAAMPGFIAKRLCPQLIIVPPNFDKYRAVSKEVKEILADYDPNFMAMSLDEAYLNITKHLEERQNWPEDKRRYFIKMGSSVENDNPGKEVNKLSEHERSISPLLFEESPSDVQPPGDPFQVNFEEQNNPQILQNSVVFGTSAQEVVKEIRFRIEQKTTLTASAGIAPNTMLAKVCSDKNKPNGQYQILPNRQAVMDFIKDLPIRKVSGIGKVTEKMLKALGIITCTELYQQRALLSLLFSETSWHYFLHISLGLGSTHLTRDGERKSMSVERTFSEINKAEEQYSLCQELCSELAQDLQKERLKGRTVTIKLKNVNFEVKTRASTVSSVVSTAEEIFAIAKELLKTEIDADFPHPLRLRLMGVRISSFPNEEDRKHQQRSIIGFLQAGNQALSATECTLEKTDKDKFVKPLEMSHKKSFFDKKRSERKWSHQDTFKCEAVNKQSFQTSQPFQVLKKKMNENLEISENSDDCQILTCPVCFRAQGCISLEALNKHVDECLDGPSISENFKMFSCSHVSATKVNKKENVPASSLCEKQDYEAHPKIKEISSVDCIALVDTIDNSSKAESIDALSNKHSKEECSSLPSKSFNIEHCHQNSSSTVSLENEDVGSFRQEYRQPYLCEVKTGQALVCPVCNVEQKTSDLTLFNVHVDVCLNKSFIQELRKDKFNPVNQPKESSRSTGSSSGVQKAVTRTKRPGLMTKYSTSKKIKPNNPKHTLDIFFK
#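 Pol kappa 10 nM + cpd, 15 min RT; start w/ substrate 50 nM final; fluorescence kinetic read, 0 and 10 min. Neg ctrl: buffer, no enzyme.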
# FEN1 inh: blocks human flap endonuclease 1. AID 588795. Potency, µM (doses to about 114 µM), without a hit: at the highest dose activity change, negative = inhibition, usual class: inhibitors. Recombinant FEN1 flap cleavage, fluorescence, 15 min. P39748. 390,000 tested, 0.35% active; also: % is scaled to controls: 0 for no effect and ±100 for the full control effect; nearly all actives have a fitted effect of over 65% in size
#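 Compounds are tested as a concentration series against 10 nM FEN1; after a 15 min room-temperature preincubation, 50 nM substrate starts cleavage, with plate reads at 0 and 15 min. Normalized responses are fitted by a Hill equation.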
# Pol beta inh: inhibitors of human DNA polymerase beta | P06746 | Pol beta primer extension/strand displacement, fluorescence kinetic | Potency, µM (series often up to 114 µM), without a hit: at the top dose activity change, negative = inhibition, most hits filed as inhibitors | 340,000 tested, 1.3% active | AID 485314; also: % is scaled to controls: 0 for no effect and ±100 for the full control effect
#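 Kinetic readout of DNA synthesis with strand displacement by Pol beta. Compound and 10 nM enzyme sit 15 min at room temperature; 50 nM substrate starts the reaction, read immediately and at 10 min.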
# * = called active by the depositor; ? = inconclusive; nt = no result given; [ ] = dose if it differs, or a comment. Calls follow the shape of the dose curve; as a rule, active = well fitted curve in the direction sought with a large enough effect; inconclusive = small, poorly fitted or top-dose-only effect, or another doubt; inactive = no such curve, though single readings can be large; an effect the other way counts as inactive or inconclusive. Potency is read from the fitted curve at half-maximal effect.
SMILES,POLH inh,Pol iota inh,WRN helicase inh,POLK inh,FEN1 inh,Pol beta inh
COc1ccc(OC)c(-c2cc(C(=O)Nc3cnn(Cc4ccc(Cl)cc4Cl)c3)no2)c1,-3%,9%,nt,6%,-11%,81%
CCOc1ccc2oc(C(=O)Nc3nccs3)c(C)c2c1,22µM*,20%,-5%[11.6 µM],-2%,-6%,nt
CC(C)NS(=O)(=O)c1cc(C(F)(F)F)ccc1/C=C/C(=O)O,nt,-3%,nt,13%,6%,nt
Cc1ccc(-c2csc3ncnc(OCC(=O)NC(=O)NCc4ccco4)c23)cc1,79µM*,?,-10%[57.1 µM],-32%,2%,40µM*
C=CCN=c1scc(-c2ccco2)n1/N=C/c1ccc(O)c(O)c1O,?,1.8µM*,50µM*,22µM*,?,-96%
COc1cccc(NC(=O)Cn2nnc(C(=O)NCCc3ccccc3)c2N)c1,8%,32µM*,-15%[11.6 µM],-34%,12%,?
CC(C)CCNC(=O)C1CCN(C(=O)c2cc3sccc3n2Cc2ccc(Cl)cc2)CC1,-17%,9%,nt,7%,3%,-14%
COc1ccc(-c2ccc(C(C)=O)cc2)cc1C1C2C=CCCC2(C)C(=O)N1Cc1ccccc1 (configuration not stated),nt,-2%,nt,-24%,-7%,nt
COC(=O)CCc1ccc(O)cc1,2%,8%,-7%,1%,0%,26%
CCOc1cccc(NC(=O)/C(C#N)=C\c2cn(CC(=O)O)c3ccccc23)c1,?,-2%,-6%,0%,-2%,50µM*
C=CC#CC[N+]1(CC#Cc2ccccc2)CCOCC1,35µM*,?,22µM*,?,18µM*,4%
O=C(O)/C=C\c1cc2c(cc1[N+](=O)[O-])OCO2,-18%,31%,-7%,7%,1%,7%
COc1cc(C2c3c(oc4ccccc4c3=O)C(=O)N2c2nccs2)ccc1O (configuration not stated),79µM*,3%,-18%[11.6 µM],-6%,-17%,-22%
COc1ccc(C)cc1NC(=O)COC(=O)c1ccc([N+](=O)[O-])o1,-15%,27%,-24%,1%,-12%,5%
Cn1ncc2c(NCc3ccc(Cl)cc3)ncnc21,-4%,7%,nt,0%[60.1 µM],-4%,-20%
Cc1nnc(SCc2nnc(-c3cccs3)o2)n1C,-23%,17%,-1%,-4%,3%,-6%
O=C1OC2(c3ccc(O)cc3Oc3cc(O)ccc32)c2ccccc21,nt,nt,nt,30µM*,nt,nt
CCN(c1ccccc1)S(=O)(=O)c1ccc(Oc2ccc(-n3ccnc3)cc2)nc1,4%,9%,-8%,-10%,-2%,40µM*
CC[C@H](C)[C@H](NC(=O)[C@H](Cc1ccc(O)cc1)NC(=O)[C@H](Cc1cnc[nH]1)NC(=O)[C@H](CCCNC(=N)N)NC(=O)[C@H](CC(C)C)NC(=O)[C@H](C)NC(=O)[C@@H](N)CO)C(=O)N[C@@H](CC(N)=O)C(=O)N[C@@H](CC(C)C)C(=O)N[C@H](C(=O)N[C@H](C(=O)N[C@@H](CCCNC(=N)N)C(=O)N[C@@H](CCC(N)=O)C(=O)N[C@@H](CCCNC(=N)N)C(=O)N[C@@H](Cc1ccc(O)cc1)C(N)=O)[C@@H](C)O)[C@@H](C)CC,nt,nt,nt,7%[60.1 µM],nt,nt
CCCCCCCCCCN1CCOCCOCCN(CCCCCCCCCC)CCOCCOCC1,nt,nt,nt,10%[60.1 µM],nt,nt
O=C(COc1ncnc2sccc12)N1CCN(C(=O)c2ccco2)CC1,?,20µM*,?,?,1%,40µM*
CCN1/C(=C\C(=S)Nc2ccccc2)Sc2ccccc21,-25%,122%,-14%,-20%,-5%,-3%
COc1ccccc1CNC(=O)/C=C/c1ccc(Br)o1,-10%,?,-15%,-20%,5%,8.9µM*
COc1ccc(C(C)(C)C)cc1NC(=O)COC(=O)c1ccc([N+](=O)[O-])o1,23%,?,-1%,-5%[60.1 µM],25µM*,-17%
COc1cc(C=O)ccc1OCc1cn(CC(=O)c2ccc(O)cc2)nn1,2%,12%,-15%,-1%,2%,nt
SMILES,POLH inh,Pol iota inh,WRN helicase inh,POLK inh,FEN1 inh,Pol beta inh
CC(C)(C)NC(=O)c1cc(F)c(F)cc1Cl,-5%,8%,2%,0%,4%,89µM*
COC(=O)c1c(NC(=O)c2ccccc2)sc(C(=O)c2ccccc2)c1C,-5%,-11%,-6%,-10%,-3%,39%
O=C(OC1Cc2c(O)cc(O)cc2OC1c1cc(O)c(O)c(O)c1-c1c(C2Oc3cc(O)cc(O)c3CC2O)cc(O)c(O)c1O)c1cc(O)c(O)c(O)c1 (configuration not stated),nt,nt,nt,0.79µM*,nt,nt
Oc1cccc(CN2CCOCC2)c1O,2%,20µM*,?,28µM*,?,nt
CCC[C@H]1C[C@H](C(=O)NC(C(C)Cl)C2O[C@@H](SC)C(OP(=O)(O)O)[C@@H](O)[C@@H]2O)N(C)C1 (some centres not stated),nt,nt,nt,-9%[60.1 µM],nt,nt
N#Cc1ccc(NC(=O)COc2ccccc2C(=O)Nc2ccccc2)cc1,nt,-16%,nt,-21%,2%,nt
COc1ccc(OC)c(N(CC(=O)Nc2ccccc2)S(=O)(=O)c2ccccc2)c1,-32%,3%,-2%,-22%,-17%,-20%
O=C1c2ccccc2-c2onc3ccc(NCc4ccco4)c1c23,?,?,?,-26%,8.9µM*,?
N#Cc1c(-c2ccc(F)cc2)cc(-c2ccccc2)nc1SCC(=O)NCC(=O)O,-20%,?,-1%,-12%,?,45µM*
O=C1N=c2ccc([N+](=O)[O-])cc2=C1c1sc(=O)[nH]c1O,-19%,15%,?,89µM*,?,1%
O=c1c2ccccc2nc(COc2ccccc2)n1/N=C/c1ccc(O)c(O)c1,32µM*,?,?,?,-4%,?
Oc1c(Cl)cc(Cl)cc1Sc1cc(Cl)cc(Cl)c1O,nt,nt,nt,?,nt,22µM*
NC(=O)SCC(=O)Nc1ccc(Cl)c(Cl)c1,-5%,?,?,-14%,-2%,21%
COc1ccc2[nH]c(S(=O)Cc3ncc(C)c(OC)c3C)nc2n1 (configuration not stated),nt,nt,nt,3%[19.4 µM],nt,nt
CC(C)n1c(SCC(=O)Nc2nncs2)nnc1-c1ccco1,7.9µM*,16µM*,?,79µM*,?,20µM*
O=C(O)CCn1cnc2onc(-c3ccccc3Cl)c2c1=O,-4%,6%,nt,-15%,14%,22µM*
Cc1ccc(S(=O)(=O)c2nc(-c3ccco3)oc2SCC(=O)c2ccc(Cl)cc2)cc1,0%,?,nt,3%,13%,1%
CC(=O)Oc1ccc(C(=O)Nc2cccc(C(=O)NC(C)(C)C)c2)cc1,-10%,56%,-7%,3%,-8%,-14%
Cc1cccc(NC(=O)C(=O)NCC(c2cccnc2)N2CCc3ccccc3C2)c1C (configuration not stated),-19%,-8%,nt,-7%,-3%,-2%
CC1=C/C(=C\c2ccc(N(C)C)cc2)c2ccccc21,nt,-6%,nt,-10%,-3%,nt
CCOC(=O)C1=C(O)/C(=C/c2ccc(-c3ccccc3C(=O)O)o2)SC1=Nc1ccc(C)cc1,22µM*,?,?,40µM*,40µM*,3%
